Source: PubChem BioAssay
A selection: hits, their analogues and other compounds. The true share with any hit is near 21%.
RORg inh – inhibitors of mouse ROR gamma transcriptional activity; Drosophila S2 Gal4-RORgamma UAS-luciferase reporter, 20 h; Potency, µM (doses to about 53.6 µM), inactives show at the highest dose activity change, negative = inhibition, usual class: inhibitors; 310,000 compounds, 5.4% hits; AID 2551; further: potency means the concentration at half of the fitted maximal effect; nearly all actives have a fitted effect of over 60% in size
Target sequence (P51450 whole entry, looked up, the tested form may be a part): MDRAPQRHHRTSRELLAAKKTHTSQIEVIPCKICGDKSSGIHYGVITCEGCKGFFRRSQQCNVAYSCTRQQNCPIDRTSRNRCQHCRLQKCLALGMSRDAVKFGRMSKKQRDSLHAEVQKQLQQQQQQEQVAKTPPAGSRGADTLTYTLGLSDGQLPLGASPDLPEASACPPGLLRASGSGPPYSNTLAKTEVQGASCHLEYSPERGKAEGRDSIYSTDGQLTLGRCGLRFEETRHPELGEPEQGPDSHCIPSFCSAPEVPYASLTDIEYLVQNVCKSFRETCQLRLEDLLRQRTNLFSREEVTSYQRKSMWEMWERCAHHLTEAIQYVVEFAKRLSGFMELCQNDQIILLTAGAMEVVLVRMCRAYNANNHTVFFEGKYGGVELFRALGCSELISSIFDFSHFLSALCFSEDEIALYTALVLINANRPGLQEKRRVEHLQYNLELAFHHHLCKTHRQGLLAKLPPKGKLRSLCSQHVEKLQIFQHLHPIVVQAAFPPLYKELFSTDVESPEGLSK
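Drosophila S2 cells stably expressing Gal4-DBD/mouse RORγ fusion under metallothionein promoter plus UAS-luciferase; compound 1 h, then 700 uM CuSO4 induction for 20 h at ambient temperature; inhibition read as reduced luminescence.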
TDP1 cell CPT – DT40-hTDP1 cell growth loss with CPT; 420,000 compounds, 12% hits; chicken DT40 Tdp1-/-;hTDP1 cells + 20 nM CPT, ATP luminescence, 48 h; AID 686979; Potency, µM (series often up to 46.2 µM), without a hit: at the highest dose activity change, negative = growth inhibition, hits mostly inhibitors; further: potency means the concentration at half of the fitted maximal effect; nearly all actives have a fitted effect of over 55% in size
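Cell growth measured by CellTiter-Glo luminescence after a minimum 48 h, 37 C compound exposure with 20 nM CPT in Tdp1-knockout DT40 cells stably expressing hTDP1, seeded 400/well; qHTS titration format.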
TDP1 cell noCPT – qHTS for Inhibitors of human tyrosyl-DNA phosphodiesterase 1 (TDP1): qHTS in cells in absence of CPT; 420,000 compounds, 15% hits; DT40 Tdp1-/- hTDP1 cells, no CPT, ATP luminescence, 48 h; Potency, µM (doses to about 46.2 µM), inactives show at the highest dose activity change, negative = growth inhibition, hits mostly inhibitors; AID 686978, 2013; further: potency means the concentration at half of the fitted maximal effect; nearly all actives have a fitted effect of over 55% in size
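Chicken DT40 Tdp1-/- cells complemented with human TDP1, screened without camptothecin (DMSO vehicle only), 400 cells/well. Compounds pin-transferred, cells incubated at 37 °C for at least 48 hr. Growth read as ATP-dependent luminescence (CellTiter-Glo, 30 min at RT).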
ELG1 repair inh – ELG1-dependent DNA repair inhibition; HEK293T ELG1-luciferase reporter, luminescence, 16 h; DNA damage induced by 5-fluorouridine; Potency, µM (series often up to 46.1 µM), inactives show at the top dose activity change, negative = inhibition, most hits filed as inhibitors; 330,000 compounds, 2.3% hits; further: potency means the concentration at half of the fitted maximal effect; nearly all actives have a fitted effect of over 55% in size
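Luminescence from the luciferase reporter, measured 30 min after ONE-Glo reagent at room temperature, was the read-out. Beforehand, 2,000 cells per well were exposed for 16 hr at 37 °C to 5-fluorouridine together with compound or vehicle.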
IL1B secr inh – blocks inflammasome-driven IL-1 beta release; THP-1 LPS/ATP IL-1B secretion, AlphaLISA, 16 h; active compounds read low; activity change, % at 57.5 µM; 360,000 compounds, 4.7% hits; in the data active means activity change below about -50%; inconclusive means mostly about -30% to -49%
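Secreted IL-1B measured by AlphaLISA bead assay after 16 h compound exposure of THP-1 cells; compounds (final up to 57.5 uM) added 1 h before LPS (250 ng/mL) and ATP (1.25 mM) stimulation; lower signal means less secretion.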
VP16 counter – inhibits Gal4-VP16 luciferase reporter, ROR gamma counter-screen. Drosophila S2 Gal4-VP16 UAS-luciferase, luminescence, 20 h. Potency, µM (highest dose often 53.6 µM), for inactives: at the highest dose activity, negative = inhibition, actives largely listed as inhibitors. 310,000 compounds, 3.5% hits. AID 2546;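 further: Gal4-VP16 expression switched on by copper sulfate through the metallothionein promoter; potency means the concentration at half of the fitted maximal effect; nearly all actives have a fitted effect of over 50% in size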
Active calls of the source: *; [ ] = remark or other dose. Unless noted, the call rests on the fitted dose curve; in most records, active means well fitted curve in the direction sought with a large enough effect; inconclusive means small, poorly fitted or top-dose-only effect, or another doubt; inactive means no such curve, though single readings can be large; an effect the other way counts as inactive or inconclusive. On the % scale 0 is the no-effect control and ±100 the full control effect.

C[C@@H]1CN([C@H](C)CO)C(=O)CCCn2nncc2CO[C@H]1CN(C)C was read as TDP1 cell CPT 2%, TDP1 cell noCPT 1% and IL1B secr inh 21.
Screening CCN(CC)C(=O)c1cccc(-c2csc(C(O)c3ccc(F)cc3)n2)c1 (stereo unspecified) returned TDP1 cell CPT 15µM*, TDP1 cell noCPT inconclusive and IL1B secr inh 11.
For CC(C)C(=O)Nc1ccc(NC(=O)c2cccc(F)c2)cn1 the results were RORg inh inconclusive, TDP1 cell CPT -12%, TDP1 cell noCPT inconclusive, ELG1 repair inh inconclusive, IL1B secr inh -60* and VP16 counter -7%.
COc1cc(OC)cc(C(=O)N[C@H](C(=O)OCC(=O)c2ccc(C)c([N+](=O)[O-])c2)C(C)C)c1 was read as TDP1 cell CPT -24%, TDP1 cell noCPT -24%, ELG1 repair inh -5% and IL1B secr inh 15.
Screening O=[N+]([O-])c1ccc(C=NN2CCCCCC2)cc1 returned TDP1 cell CPT inconclusive, TDP1 cell noCPT 18µM* and IL1B secr inh inconclusive.
Screening CCCCCCCCCCCCCC(=O)N[C@@H](C)[C@H](O)c1ccccc1 returned RORg inh 2%, TDP1 cell CPT 0%[4.12 µM], TDP1 cell noCPT -23%[4.12 µM] and VP16 counter -3%.
COc1cc(OC)cc(C(=O)NCc2cccnc2)c1 was read as RORg inh -9%, TDP1 cell CPT 27%, TDP1 cell noCPT -6%, ELG1 repair inh 1%, IL1B secr inh 0 and VP16 counter 0%.
For Cc1cnc(-n2ncc(C(=O)NCC3COCCO3)c2C2CC2)nc1-c1cccs1 (stereo unspecified) the results were TDP1 cell CPT -7% and TDP1 cell noCPT -13%.
Screening COc1ccc(OC)c(NC(=S)NN2CCN(C)CC2)c1 returned RORg inh -6%, TDP1 cell CPT -3%, TDP1 cell noCPT -22%, ELG1 repair inh inconclusive, IL1B secr inh -24 and VP16 counter 6%.
`O=C1NC[C@H](CCCCN2C[C@H](Cc3ccccc3)N(CCc3ccccc3)C(=O)C2=O)N(CC2CCCCC2)C1=O` gave TDP1 cell CPT -2%, TDP1 cell noCPT -16% and IL1B secr inh 0.
Screening O=C(NCc1ccccc1)NC1CCS(=O)(=O)C1 (stereo unspecified) returned RORg inh 3%, TDP1 cell CPT 40%, TDP1 cell noCPT -8%, ELG1 repair inh -1%, IL1B secr inh 15 and VP16 counter 7%.
`C[C@@H]1CCCCO[C@H](CN(C)C(=O)Cc2ccccc2)[C@@H](C)CN([C@H](C)CO)C(=O)c2cc(NC(=O)Nc3ccccc3)ccc2O1` gave TDP1 cell CPT -3%, TDP1 cell noCPT 29µM* and IL1B secr inh 30.
`CCOC(=O)CN1C(=O)S/C(=C/c2ccc(OC)c([N+](=O)[O-])c2)C1=O` gave RORg inh -14%, TDP1 cell CPT -21%, TDP1 cell noCPT inconclusive, ELG1 repair inh 14%, IL1B secr inh 36 and VP16 counter 1%.
Nc1nccnc1C(=O)OCC(=O)NCCc1ccc(Cl)cc1 was read as TDP1 cell CPT -22%, TDP1 cell noCPT -23%, ELG1 repair inh inconclusive and IL1B secr inh -4.
CCN(CC)CC#Cc1ccc(C)cc1 was read as RORg inh -8%, TDP1 cell CPT 4%, TDP1 cell noCPT -24%, ELG1 repair inh 11%, IL1B secr inh 25 and VP16 counter -3%.
Screening Oc1c(CN2CCc3ccccc3C2)cc(Cl)c2cccnc12 returned RORg inh 0.79µM*, TDP1 cell CPT 5.8µM*, TDP1 cell noCPT 5.8µM*, ELG1 repair inh inconclusive, IL1B secr inh 31 and VP16 counter 1.1µM*.
Screening CCOC(=O)C1(Cc2cccc(OC)c2)CCN(Cc2cccc3c2OCO3)CC1 returned RORg inh 6%, TDP1 cell CPT inconclusive, TDP1 cell noCPT 18µM*, ELG1 repair inh inconclusive, IL1B secr inh -1 and VP16 counter 6%.
`COc1cc(NC(=O)c2cc(-c3cccnc3)nc3ccc(Br)cc23)cc(OC)c1` gave RORg inh inconclusive, TDP1 cell CPT inconclusive, TDP1 cell noCPT 21µM*, ELG1 repair inh 2%, IL1B secr inh 8 and VP16 counter -27%.
`COc1ccc(N2Cc3ccccc3C2=O)cc1` gave RORg inh -2%[1.91 µM], TDP1 cell CPT inconclusive, TDP1 cell noCPT inconclusive, ELG1 repair inh inconclusive, IL1B secr inh -5 and VP16 counter inconclusive.
Screening CC1(C)Cc2c(sc3c2C(=O)N(c2ccccc2)C2=NCCN23)CS1 returned RORg inh -11%, TDP1 cell CPT 1%, TDP1 cell noCPT -20%, ELG1 repair inh 15%, IL1B secr inh -19 and VP16 counter 0%.
`COc1ccc(CNC(=O)C(C#N)c2nc3ccccc3nc2N2CCCC2)cc1` (stereo unspecified) gave RORg inh 14%, TDP1 cell CPT inconclusive, TDP1 cell noCPT inconclusive, ELG1 repair inh 5.8µM*, IL1B secr inh 1 and VP16 counter -10%.
Screening CCN(CC)C(=O)c1cccc(-c2csc(C(O)c3ccc(F)c(F)c3)n2)c1 (stereo unspecified) returned TDP1 cell CPT 23µM*, TDP1 cell noCPT inconclusive and IL1B secr inh 3.
CC1(OC(=O)CCc2ccccc2)C(=O)C=C2C=C(c3ccc(C#N)cc3)N(c3ccccc3)C=C2C1=O (stereo unspecified) was read as RORg inh -3%, TDP1 cell CPT inconclusive, TDP1 cell noCPT 13µM*, ELG1 repair inh 2%, IL1B secr inh 9 and VP16 counter -3%.
COc1ccc(CCNc2nc3c(-c4cccc(C)c4)nnn3c3ccccc23)cc1OC was read as TDP1 cell CPT 22% and TDP1 cell noCPT -3%.
Screening COC(=O)c1ccc(C23CC4(C2)[C@H](CN(Cc2ccc(C(F)(F)F)cc2)[C@@H]4c2ccccc2)C3c2ccc(Cl)nc2)cc1 (stereo partly specified) returned RORg inh -21%, TDP1 cell CPT 9.2µM*, TDP1 cell noCPT 10µM*, ELG1 repair inh -1%, IL1B secr inh 0 and VP16 counter 0%.
